Most compounds without a hit are left out; they make up all but 2.3% or so of the library.
HepG2 tox: qHTS for Inhibitors of TGF-b: Cytotox Counterscreen | HepG2 CAGA-GFP viability, ATP luminescence, 18 h | Potency, µM (series often up to 46.1 µM), inactives show top-dose activity change, negative = cytotoxicity, hits mostly cytotoxic | hit rate 0.76% among 410,000 | AID 588856, 2011
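CellTiter-Glo luminescence gave cytotoxicity after 18 hours at 37 degrees C. The cells were HepG2 CAGA-GFP in 1% FBS DMEM, stimulated with 500 pg/mL TGF-beta after compound addition. %Activity was normalised to no-cell wells (complete cell-killing) and DMSO (no toxicity), and curves were fitted and classified.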
ATXN2 expr inh: Primary qHTS for Inhibitors of ATXN expression; Potency, µM (titrated, usually from 57 µM), without a hit: at the highest dose activity change, negative = inhibition, hits mostly inhibitors; AID 1745845, 2022; HEK-293 ATXN2-luciferase reporter, luminescence, 24 h; hit rate 0.72% among 360,000; also: % is scaled to controls: 0 for no effect and ±100 for the full control effect; nearly all actives have a fitted effect of over 55% in size
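ATXN2-luciferase reporter cells (luciferase flanked by upstream and downstream ATXN2 gene portions) were treated 24 h at 37 °C with compounds at up to 57 uM. SteadyGlo luminescence gave expression; GF-AFC fluorescence gave viability.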
TGFb SMAD3 inh: qHTS for Inhibitors of TGF-b; AID 588855, 2011; HepG2 CAGA-GFP TGF-b/SMAD3 reporter, GFP fluorescence, 18 h; TGF-beta stimulated, 500 pg/mL final; Potency, µM (titrated, usually from 46.1 µM), inactives show at the highest dose activity, negative = inhibition, most hits filed as inhibitors; hit rate 1.2% among 410,000; also: % is scaled to controls: 0 for no effect and ±100 for the full control effect; nearly all actives have a fitted effect of over 65% in size
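Inhibition of TGF-beta-driven CAGA-GFP reporter expression in HEPG2 cells is measured by cellular GFP fluorescence after 18 h stimulation with 500 pg/mL recombinant TGF-beta in 1% FBS medium at 37 degrees C.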
S2 tox: Viability Counterscreen for Primary qHTS for Inhibitors of ATXN expression; Potency, µM (highest dose often 56.7 µM), most hits filed as cytotoxic; AID 651635, 2014; hit rate 0.49% among 400,000; S2 cells (HEK-293 line with an ATXN2-luciferase reporter) viability, CellTiter-Fluor protease fluorescence, 24 h; also: nearly all actives have a fitted effect of over 40% in size
Numbers without * were called inactive; i = inactive; ? = inconclusive; / = not tested or not shown; ! = a repeat was not active; [ ] = another dose, or the depositor's remark. Calls follow the shape of the dose curve; as a rule, active = well fitted curve in the direction sought with a large enough effect; inconclusive = small, poorly fitted or top-dose-only effect, or another doubt; inactive = no such curve, though single readings can be large; an effect the other way counts as inactive or inconclusive. Potency is read from the fitted curve at half-maximal effect.

SMILES	HepG2 tox	ATXN2 expr inh	TGFb SMAD3 inh	S2 tox
COc1ccc(Cl)cc1NC(=O)CCCS(=O)(=O)c1nc(-c2ccc(OC)c(OC)c2)cc(C(F)(F)F)n1	14.1µM*	/	2.82µM*	/
COc1cc(=O)n2c(c1C(=O)NCc1cccc(F)c1)CCN(Cc1cccnc1)CC2	/	/	/	i
O=Nc1c(O)n(Cc2ccc(Cl)cc2Cl)c2ccccc12	5.01µM*	0.7%	?	i
O=C(NNC(=S)Nc1cccc(Cl)c1)c1ccccc1OC(F)F	4.47µM*	?	12.6µM*	i
Cc1ccc(SCc2[nH]nc3c2C(c2ccco2)C(C#N)=C(N)O3)cc1 (stereo not drawn)	12.6µM*	-7.5%	?	i
CN(C)CCNC(=O)c1cc2c(s1)-c1ccc(Cl)cc1SC2	11.2µM*	/	11.2µM*	?
CCOC(=O)c1ccc(N2C(=O)c3n[nH]c(-c4ccco4)c3C2c2ccc(C(=O)OC)cc2)cc1 (stereo not drawn)	-39.1%	?	?	?
COc1ccc(/C=C/C(=O)NCC(=O)N/N=C/c2cc(Br)ccc2OCc2ccccc2)cc1	-29.9%	-33.2%	-5.6%	15.8µM*
O=C(/C=C/c1ccnc2ccccc12)c1cccs1	5.62µM*	-92.7%	?	?
c1ccc(CN2CCN(c3ncnc4c3[nH]c3ccccc34)CC2)cc1	-28.7%	?	?	?
CCCCCC(=O)N1C[C@@H](O)[C@H](n2cc(-c3ccc(F)cc3)nn2)C[C@@H]1c1ccccc1	-26.2%	-11.9%	-24.1%	i
Cc1csc(SCC(=O)NCC2Cc3cc(-c4cncnc4)ccc3O2)n1 (stereo not drawn)	/	/	/	i
CCOc1cccc(C2C=C(c3ccc4c(c3)OCO4)NC(c3cccc(Br)c3)N2)c1O (stereo not drawn)	-54.4%	/	?	/
CCCCCc1cc(=O)oc2c(C(CCN3CCCCC3)c3cc(OC)c(OC)c(OC)c3)c(OC)cc(OC)c12 (stereo not drawn)	12.6µM*	31.6µM*	15.8µM*	20µM*
O=C(c1ccc(Cn2c(=S)[nH]c3ccccc3c2=O)cc1)N1CCN(c2ccccn2)CC1	-16.5%	15.8µM*	?	i
COc1cc(N(C)C)c(OC)cc1/C=C1\C=Cc2ccccc21	-24.3%	/	-26.1%	/
CCOc1ccccc1CNC(=O)C1CCCN(c2nnc(C)c3c(C)n(-c4ccccc4)nc23)C1 (stereo not drawn)	0.3%	?	?	7.94µM*
CCCn1c(SCC(=O)NCc2ccc(OC)cc2)n[nH]c1=O	-13.2%	?	4.5%	?
C[C@@H]1CCCCCCCCC(=O)OCCN(C(=O)OC(C)(C)C)[C@H](C)CCCCCCCCC(=O)OCCN1C(=O)OC(C)(C)C	11.5%	0.4%	14.9%	i
Cc1cc(NC(=O)c2ccc(Br)o2)ccc1NC(=O)c1ccco1	10µM*	8.0%	15.3%	i
CCc1ccc(NC(=S)NC2CCN(Cc3ccccc3)CC2)cc1	-53.7%	-24.9%	?	?
CSCC[C@H](NC(=O)OC(C)(C)C)C(=O)N/N=C/c1cccc2cccnc12	-52.9%	28.2µM*	-5.6%	i
NS(=O)(=O)c1cccc(NS(=O)(=O)c2ccc(/C=C/C(=O)O)cc2)c1	12.6µM*	2.3%	-1.3%	i
CC(C)c1ccc(C(=O)C[N+]2(C)CCOCC2)cc1	-10.4%	/	9.8%	/
COc1ccccc1N=Nc1ccc(O)c2ncccc12	-9.9%	/	?	15.8µM*
SMILES	HepG2 tox	ATXN2 expr inh	TGFb SMAD3 inh	S2 tox
CCOC(=O)c1c(CSCc2ccccc2)oc2ccc(O)c(CN(C)C)c12	22.4µM*	?	?	?
Cc1oc(-c2ccccc2NC(=O)c2ccccn2)nc1CNC(=O)c1ccc(Oc2ccccc2)o1	/	/	/	i
Cc1ncc2c(c1CNC(=O)c1ccccc1F)CCN(C(=O)c1ccccc1-n1cccn1)C2	/	/	/	i
O=C1[C@H]2[C@H](C=CC[C@H]2C(=O)N2CCN(c3ccccc3)CC2)CCN1Cc1ccccc1	-8.6%	0.1%	-10.7%	i
Cc1ccc([N+](=O)[O-])cc1N=Nc1c(-c2ccc([N+](=O)[O-])cc2)[nH]n(C(N)=S)c1=O	-34.2%	?	2.82µM*	?
COc1ccccc1N=c1oc2cc(O)ccc2cc1C(N)=O	10µM*	-4.8%	23.9%	/
CCN(CC)CCCNC(=O)c1ccc2c(c1)N(Cc1c(F)cccc1Cl)C(=O)c1ccccc1S2	11.2µM*	20µM*	10µM*	i
Cc1cc(NC(=O)c2cccn2-c2nnc(N3CCCCC3)s2)ccc1Br	-52.3%	/	8.91µM*	/
CCCc1c(-c2ccc(Cl)cc2)ncn1CCc1ccccc1OC	/	?	/	35.5µM*
COc1ccc2c(c1)C=C/C2=C/c1ccc(N(C)C)cc1	-16.3%	/	8.7%	/
COc1cccc(OC)c1CN1CCC2(CCC(CNC(=O)c3ccn(C)n3)O2)CC1 (stereo not drawn)	/	/	/	i
O=C(NCc1cccnc1)/C(=C/c1ccc(-c2cccc(C(F)(F)F)c2)o1)NC(=O)c1ccccc1	-10.6%	-10.2%	?	i
CCCCCCCCCCCCOC(=O)N1CCN(/[N+]([O-])=N/Oc2ccc([N+](=O)[O-])cc2[N+](C)=O)CC1	-42.3%	/	-1.6%	/
O=c1c2ccccc2nc(/C=C/c2cc(Br)ccc2O)n1CCO	12.6µM*	/	?	i
CCN(CC)S(=O)(=O)c1ccc(N/N=C/c2ccc(O)cc2O)nc1	-18.0%	2.82µM*	-4.9%	?
NC(=O)[C@@H]1CCCN1C(=O)CC1(c2cccc(F)c2)CC(=O)N(C2CCCC2)C1=O (stereo partly drawn)	/	/	/	i
Cc1ccc(SC[C@H](C)CN2CC[C@H](NC(=O)OCc3ccccc3)CCC2=O)cc1	1.6%	-1.7%	-5.7%	i
CCCc1c(-c2cccc(Cl)c2)ncn1CCc1ccccc1OC	/	?	/	22.4µM*
COc1cccc(N(C(=O)CCl)C(C(=O)NCCc2ccccc2)c2cccs2)c1 (stereo not drawn)	-106.4%	?	12.6µM*	31.6µM*
CC1=C(/C=C/C(C)=C/C=C/C(C)=C/C(=O)Nc2ccc(O)cc2)C(C)(C)CCC1	-104.5%	20µM*!	?	28.2µM*

High-throughput results from PubChem BioAssay.
